Where a name gives a salt, the structure may show the parent alone.
Test system: Danio rerio larvae (5 dpf)
Experiment: activity during first hour (no stimuli), difference vs DMSO (percentage points (treated minus DMSO)); higher = more of the behaviour than the DMSO vehicle control
Conditions: 10 µM; exposure time: 3 h pre-incubation + 3 h imaging
Protocol: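 5-dpf wild-type zebrafish larvae were imaged in 96-well plates. They were treated with 190 Tocris FDA-approved drugs at 10 µM (1 µl/ml DMSO) for 3 h before and 3 h during imaging at 28.5 °C, 48 larvae per drug. Automated image analysis gave % time moving and optomotor responses. Values are drug group mean minus DMSO vehicle mean (n=844), in percentage points, for 10 behaviours.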

Compared with Cc1nc(-c2ccc(OCC(C)C)c(C#N)c2)sc1C(=O)O [Febuxostat], CC(C)c1nc(N(C)S(C)(=O)=O)nc(-c2ccc(F)cc2)c1/C=C/[C@@H](O)C[C@@H](O)CC(=O)O [Rosuvastatin calcium] is higher in “activity during first hour” value: -0.179 for the first, 3.37 for the second.

Going from C=C1[C@H](CO)[C@@H](O)C[C@@H]1n1cnc2c(=O)[nH]c(N)nc21 [Entecavir] to Nc1nc(Cl)nc2c1ncn2[C@@H]1O[C@H](CO)[C@@H](O)[C@@H]1F [Clofarabine], the “activity during first hour” value falls from -1.96 to -3.77.

Compared with CN1CC2c3ccccc3Oc3ccc(Cl)cc3C2C1 (stereo not given) [Asenapine maleate], Cc1cccc(CN2CCN(C(c3ccccc3)c3ccc(Cl)cc3)CC2)c1 (stereo not given) [Meclizine dihydrochloride] is lower in “activity during first hour” value: 38.5 for the first, 29.1 for the second.

Compared with CC(C)N(CCCCOCC(=O)NS(C)(=O)=O)c1cnc(-c2ccccc2)c(-c2ccccc2)n1 [Selexipag], CC(C)c1nc(CN(C)C(=O)N[C@H](C(=O)N[C@@H](Cc2ccccc2)C[C@H](O)[C@H](Cc2ccccc2)NC(=O)OCc2cncs2)C(C)C)cs1 [Ritonavir] is lower in “activity during first hour” value: 4.1 for the first, -0.488 for the second.

Going from CNC(=O)c1ccccc1Sc1ccc2c(/C=C/c3ccccn3)n[nH]c2c1 [Axitinib] to CC(C)n1c(/C=C/C(O)CC(O)CC(=O)O)c(-c2ccc(F)cc2)c2ccccc21 (stereo not given) [Fluvastatin sodium], the “activity during first hour” value rises from -2.72 to 1.98.

First: C[C@]12CC[C@@H]3c4ccc(O)cc4C[C@@H](CCCCCCCCC[S+]([O-])CCCC(F)(F)C(F)(F)F)[C@H]3[C@@H]1CC[C@@H]2O (stereo not given in full)
Second: CC1CNc2c(cccc2S(=O)(=O)N[C@@H](CCCNC(=N)N)C(=O)N2CC[C@@H](C)C[C@@H]2C(=O)O)C1 (stereo not given in full) [Argatroban]
The “activity during first hour” value of the first is higher: 7.08 for the first, 4.69 for the second.

Going from C=CC(=O)N1CCC[C@@H](n2nc(-c3ccc(Oc4ccccc4)cc3)c3c(N)ncnc32)C1 [Ibrutinib] to O=C(O)C[C@H](O)C[C@H](O)/C=C/c1c(C2CC2)nc2ccccc2c1-c1ccc(F)cc1 [Pitavastatin calcium], the “activity during first hour” value rises from -6.62 to -0.557.

First: CC(C)Nc1cccnc1N1CCN(C(=O)c2cc3cc(NS(C)(=O)=O)ccc3[nH]2)CC1 [Delavirdine mesylate]
Second: Cc1cc2c(s1)Nc1ccccc1N=C2N1CCN(C)CC1 [Olanzapine]
The “activity during first hour” value of the first is lower: -1.59 for the first, 8.05 for the second.

Compared with CCCCCOC(=O)Nc1nc(=O)n([C@@H]2O[C@H](C)[C@@H](O)[C@H]2O)cc1F [Capecitabine], CC[C@H](C)C(=O)O[C@H]1C[C@@H](C)C=C2C=C[C@H](C)[C@H](CC[C@@H]3C[C@@H](O)CC(=O)O3)[C@H]21 [Lovastatin] is lower in “activity during first hour” value: 6.31 for the first, -0.394 for the second.

Going from CC#C[C@]1(O)CC[C@H]2[C@@H]3CCC4=CC(=O)CCC4=C3[C@@H](c3ccc(N(C)C)cc3)C[C@@]21C [Mifepristone] to CC(=O)S[C@@H]1CC2=CC(=O)CC[C@]2(C)[C@H]2CC[C@@]3(C)[C@@H](CC[C@@]34CCC(=O)O4)[C@H]12 [Spironolactone], the “activity during first hour” value rises from -3.58 to -0.165.

Going from Cc1cc(C2CCCCC2)n(O)c(=O)c1 [Ciclopirox] to COc1ccc(Cl)cc1C(=O)NCCc1ccc(S(=O)(=O)NC(=O)NC2CCCCC2)cc1 [Glibenclamide], the “activity during first hour” value falls from 2.44 to 1.18.

First: CCc1c2c(nc3ccc(OC(=O)N4CCC(N5CCCCC5)CC4)cc13)-c1cc3c(c(=O)n1C2)COC(=O)[C@]3(O)CC
Second: COc1ccc(-c2ccc3cc(C(=O)O)ccc3c2)cc1C12CC3CC(CC(C3)C1)C2 [Adapalene]
The “activity during first hour” value of the first is lower: -4.43 for the first, -0.0907 for the second.

First: COc1ccccc1OCC(O)CN1CCN(CC(=O)Nc2c(C)cccc2C)CC1 (stereo not given) [Ranolazine dihydrochloride]
Second: Cc1ccc(NC(=O)c2ccc(CN3CCN(C)CC3)cc2)cc1Nc1nccc(-c2cccnc2)n1 [Imatinib mesylate]
The “activity during first hour” value of the first is higher: 10.4 for the first, -12.5 for the second.

Going from COCCCOc1cc(C[C@@H](C[C@H](N)[C@@H](O)C[C@H](C(=O)NCC(C)(C)C(N)=O)C(C)C)C(C)C)ccc1OC [Aliskiren hemifumarate] to CNS(=O)(=O)Cc1ccc2[nH]cc(CCN(C)C)c2c1 [Sumatriptan succinate], the “activity during first hour” value rises from -4.92 to 7.71.

First: C/C(O)=C(\C#N)C(=O)Nc1ccc(C(F)(F)F)cc1 [Teriflunomide]
Second: C[C@@H](O[C@H]1OCCN(Cc2n[nH]c(=O)[nH]2)[C@H]1c1ccc(F)cc1)c1cc(C(F)(F)F)cc(C(F)(F)F)c1 [Aprepitant]
The “activity during first hour” value of the first is lower: -8.27 for the first, -7.38 for the second.

Going from NS(=O)(=O)c1cc(C(=O)O)c(NCc2ccco2)cc1Cl [Furosemide] to CS(=O)(=O)CCNCc1ccc(-c2ccc3ncnc(Nc4ccc(OCc5cccc(F)c5)c(Cl)c4)c3c2)o1 [Lapatinib], the “activity during first hour” value falls from 5.98 to -5.32.

First: CCCCc1nc(Cl)c(CO)n1Cc1ccc(-c2ccccc2-c2nnn[nH]2)cc1 [Losartan potassium]
Second: CN(C)CCc1c[nH]c2ccc(Cn3cncn3)cc12 [Rizatriptan benzoate]
The “activity during first hour” value of the first is higher: 13 for the first, -2.37 for the second.

Going from C[C@H]1O[C@H](O[C@H]2[C@H](O)[C@@H](O)[C@@H](O[C@H]3[C@H](O)[C@@H](O)C(O)O[C@@H]3CO)O[C@@H]2CO)[C@H](O)[C@@H](O)[C@@H]1N[C@H]1C=C(CO)[C@@H](O)[C@H](O)[C@H]1O (stereo not given in full) [Acarbose] to OCCN1C[C@H](O)[C@@H](O)[C@H](O)[C@H]1CO [Miglitol], the “activity during first hour” value falls from -0.41 to -1.33.

Compared with COc1cc([C@@H]2c3cc4c(cc3[C@@H](O[C@@H]3O[C@@H]5CO[C@@H](C)O[C@H]5[C@H](O)[C@H]3O)[C@H]3COC(=O)[C@H]23)OCO4)cc(OC)c1O [Etoposide], COc1c(C)c2c(c(O)c1C/C=C(\C)CCC(=O)O)C(=O)OC2 [Mycophenolic acid] is lower in “activity during first hour” value: 3.81 for the first, 2.64 for the second.

First: C#CCN[C@@H]1CCc2ccccc21 [Rasagiline mesylate]
Second: Cc1nnc(C(C)C)n1C1C[C@H]2CC[C@@H](C1)N2CC[C@H](NC(=O)C1CCC(F)(F)CC1)c1ccccc1 (stereo in doubt) [Maraviroc]
The “activity during first hour” value of the first is higher: 4.92 for the first, -3.61 for the second.

Reference: the supplement of paper PMC9023506
